S aureus helic – blocks Staphylococcus aureus DNA helicase; purified S. aureus helicase, fluorescence unwinding assay; AID 485395; inhibition, % (test concentration not listed); actives 0.05% (n = 120,000); in the data active means inhibition above about 25%, passing the limit was not always enough;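 further: 0% = mean of negative control wells and 100% = mean of positive control wells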
Sa growth inh – S. aureus growth inhibition; S. aureus RN4220 growth, OD600, 20 h, 42 °C; stronger effect = lower value; relative growth, % (no concentration beside the values); actives 0.53% (n = 170,000);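 active means relative growth at most 50% at the other temperature and 20+ points below 30 °C, or under 10% at both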
* hit, by the source's call; . = no result shown; ! = not active in a repeat. Hits are enriched below; roughly 0.52% of the tested compounds scored in any of these assays.

SMILES	S aureus helic	Sa growth inh
CC1CCN(Cn2nc(-c3ccc4c(c3)OCO4)oc2=S)CC1	-7	42*
S=C(Nc1cccc(Cl)c1)Nc1cccc(Cl)c1	.	0.0*
CN1/C(=C/C=C/c2oc3ccccc3[n+]2C)Oc2ccccc21	-98	-1.0*
COc1ccc(/C=N/N2CCN(C)CC2)cc1	3	106
CCC(C)C(C(=O)O)N1C(=O)c2ccccc2C1=O (stereo not given)	23	97
Cc1occc1C(=O)N=Nc1cc(C(C)(C)C)c(O)c(C(C)(C)C)c1	7	1.4*
C[C@@H](O)[C@H]1C(=O)N2C(C(=O)O)=C(S[C@@H]3CN[C@H](C(=O)N(C)C)C3)[C@H](C)[C@H]12	.	-0.5*
CC1CCCC(C)N1C(=O)CSc1nc2ccccc2n1CC(=O)NC1CCCC1 (stereo not given)	3	103
CS(=O)(=O)c1ccc(-c2csc(-c3cccs3)n2)cc1	15	96
CCOc1ccccc1NC(=O)CSc1ccc(-c2cccs2)nn1	1	101
COc1cc(Cl)c(C)cc1NC(=S)N(CCN(C)C)C(C)c1ccco1 (stereo not given)	4	91
C=CCN1C(=O)C(C(=O)Nc2ccccc2)C2c3ccccc3OC13CCCCC23 (stereo not given)	5	114
c1ccc2c(N3CCC(N4CCCCC4)CC3)nnc(Cc3ccncc3)c2c1	7	94
C[C@H]1COc2c(C3(N)CC3)c(F)cc3c(=O)c(C(=O)O)cn1c23	.	-0.9*
CCN(CC)S(=O)(=O)c1cccc(C(=O)OCC(=O)c2ccc3c(c2)OCO3)c1	2	92
O=C(COC(=O)C1(c2ccccc2)CC1)Nc1nnc(-c2ccccc2)o1	13	-0.5*
Cc1nnc(N2CCCC(C(=O)NCCN3CCOCC3)C2)c2nn(-c3ccc(Cl)cc3)c(C)c12 (stereo not given)	-2	100
CCn1cc(C(=O)NN)c(=O)c2cc(F)c(N3CCCC3)cc21	-3	74
Cc1cccc(NCN2C(=O)S/C(=C/c3ccc(N(C)C)cc3)C2=O)c1	13	118
Cc1nc2ccn(Cc3ccccc3)c(=O)c2cc1C(=O)O	27	115
CCOc1ccc(N=C=S)cc1	30	81
COC(=O)c1ccc(CC(C#N)(c2ccccc2)c2ccccc2)o1	-4	103
CC1(C)S[C@@H]2C(N3C(=O)[C@@H](c4ccccc4)NC3(C)C)C(=O)N2[C@H]1C(=O)O (stereo not given in full)	.	-0.3*
CC(=O)N1CCN(c2ccc(Oc3ccnc4cc(Cl)ccc34)cc2)CC1	5	93
CCOC(=O)C1CCN(CC(=O)CNc2ccc(Cl)c(Cl)c2)CC1	-10	104
SMILES	S aureus helic	Sa growth inh
COc1ccc(CN(C)C(=O)c2cccc(S(=O)(=O)N3CCOCC3)c2)cc1F	5	94
CCCc1nnc(NC(=O)c2nc(S(=O)(=O)Cc3ccc(C)cc3)ncc2Cl)s1	.	4.1*
Cc1cccc(NC(=O)c2nc(S(C)(=O)=O)ncc2Cl)c1	.	1.0*
Cn1c2ccc(F)cc2c2nc3n(c(=O)c21)CCS3	-3	96
O=c1cc2nc(-c3ccco3)nc(SCc3ccccc3)n2[nH]1	5	95
Cc1[nH]n(-c2nc3ccccc3[nH]2)c(=O)c1C1OC(=O)c2ccccc21 (stereo not given)	11	46
Nn1c(SCc2nnc(-c3ccccc3)o2)nnc1-c1ccncc1	13	97
O=C1C(Nc2ccccc2)=C(n2nnc3ccccc32)C(=O)c2ccccc21	13	86
O=C(COc1cccc2ccccc12)Oc1ccc(-c2nnco2)cc1	5	99
O=c1oc2ccc(Cl)cc2c(=O)n1-c1cccc(C(F)(F)F)c1	7	-0.7*
O=S(=O)(Nc1ccc(Cl)cc1OC(F)(F)F)C(F)(F)F	19	9.5*
Cc1cccc(Nc2cc(=O)[nH]c(=O)[nH]2)c1	-7	69
O=C(NCc1cccnc1)c1ccc(Br)cc1	18	.
CC1=C(C(=O)Nc2nccs2)C2(CCCCCC2)OC1=O	-12	83
O=C(/C=C/c1ccc(Cl)cc1)NCc1ccccn1	4	123
O=C(COc1ccc(Cl)cc1)N=Nc1c(O)n(CN2CCCCCC2)c2ccccc12	26	99
Cc1cc(=O)n(-c2nc3ccccc3[nH]2)[nH]1	7	8.3*!
CCc1ccc(OCC(=O)c2c(O)c3ccccc3oc2=O)cc1	32	4.4*
CS(=O)c1nc(-c2ccccc2)cc(C(F)(F)F)n1 (stereo not given)	7	-0.2*
Cc1ccc(Nc2nc(C(=O)N(C)Cc3ccccc3)cs2)cc1	-7	131
O=C(CN1C(=O)c2ccccc2C1=O)Oc1cccc2cccnc12	15	0.8*
O=C(NN=C1CCCC1)c1ccccc1NS(=O)(=O)c1cccs1	3	73
Cn1cnc2cc(NCc3ccccc3Cl)ccc21	7	97
Cn1c(Cc2cccs2)nnc1SCC(=O)N1CCNC1=O	7	95
N=C1/C(=C2\Nc3ccccc3S2)CC(=O)N1CCc1ccccc1	-13	1.4*
SMILES	S aureus helic	Sa growth inh
CCN1CCN(C(=O)NC(C(=O)NC2C(=O)N3C(C(=O)O)=C(CSc4nnnn4C)CSC23)c2ccc(O)cc2)C(=O)C1=O (stereo not given)	.	-1.3*
Cc1oc2c(c1C(=O)NCCCN1CCOCC1)C(=O)c1ccccc1C2=O	2	1.7*
Cc1c(CN(C)C)c2c(n1C)C(=O)c1ccc(Br)cc1-2	64*	87
CCOC(=O)c1oc2ccccc2c1COC(=O)C12CCC(=O)N1c1ccccc1S2 (stereo not given)	8	82
CN1C(=O)CC(C(=O)Nc2ccc(C(=O)O)cc2)SC1=Nc1ccc(Cl)cc1 (stereo not given)	.	92
Oc1c(I)cc(Cl)c2cccnc12	10	1.3*!
CC(C)Cn1c(C(O)c2ccccc2)nc2ccccc21 (stereo not given)	14	112
CNC(=S)N1CCN(c2cccc(C)c2C)CC1	13	104
c1coc(C(CNc2ncnc3sc4c(c23)CCC4)N2CCCCC2)c1 (stereo not given)	-18	88
CCOC(=O)N=c1oc2cc(Cl)c(Cl)cc2o1	12	57
CCc1oc2ccccc2c1C(=O)CCN1CCCCC1	15	41*
CCN(CC)C(=O)C1=CC(c2ccco2)=NS(=O)(=O)N1C	0	75
COc1c(Cl)cc(C(=O)N(Cc2ccc(N(C)C)cc2)Cc2ccco2)cc1Cl	-3	81
O=C1C2SCCN2C(=S)N1c1cccc(C(F)(F)F)c1 (stereo not given)	.	46*
Cc1[nH]c2ccc(C(=O)OCC(=O)N3CCN(c4ccccc4)CC3)cc2c1C	14	77
CCN1C(=O)/C(=C\c2ccc(-c3ccc(Cl)c(C(=O)O)c3)o2)SC1=S	-80	-0.7*
Cc1cc2occ(CC(=O)Nc3ccc(S(=O)(=O)N4CCOCC4)cc3)c2cc1C(C)C	-6	97
COc1cc(C2Nc3c(C)cc(C)cc3-c3cc(C)nn32)cc(OC)c1O (stereo not given)	.	105
COc1ccc(C(=O)CC(=O)c2ccccc2O)cc1	16	87
NCCSc1ccc(F)cc1	.	123
O=C(Nc1cccnc1)c1ccc(Oc2cc(Cl)cc(Cl)c2)o1	.	106
O[N+]1=CC=CCC1=S.On1ccccc1=S.[Zn]	.	-0.3*
COC(=O)c1c(NC(=O)C2CSC(c3ccncc3)=N2)sc(C)c1C (stereo not given)	14	96
Clc1cc2c(c3ncccc13)OCN(CCc1ccccc1)C2	14	95
O=C1CN(/N=C/c2ccc([N+](=O)[O-])o2)C(=O)N1	.	13
CC(C)OC(=O)C(N)c1ccccc1 (stereo not given)	18	95
CCn1c2ccccc2c2cc(C(N)=O)ccc21	10	86
O=C1C(Sc2ncn[nH]2)=C/C(=N/S(=O)(=O)c2ccc(Cl)cc2)c2ccccc21	24	1.2*
